# From publication PMC11006913
# Where a chain is given by its changes, count along the chain named.
# Assays:
# Experiment in all cases: PBM; 200 nM protein, PBS
# Details in all cases: dsDNA, one strand shown
# HOXB4 [1] = biological target: HOXB4 (Homo sapiens, UniProt P17483 148-234)
# HOXB4 [2] = biological target: HOXB4 (Homo sapiens, UniProt P17483 148-234, V174I)
# ALX1 [3] = biological target: ALX1 (Homo sapiens, UniProt Q15699 118-204, L144V)
# ALX1 [4] = biological target: ALX1 (Homo sapiens, UniProt Q15699 118-204, L144R)
# ALX1 (Homo sapiens, UniProt Q15699 118-204, L144R), sequence (Q15699 118-204 L144R): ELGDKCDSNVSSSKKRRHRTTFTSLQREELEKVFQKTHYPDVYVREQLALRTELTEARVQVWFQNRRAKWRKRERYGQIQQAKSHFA
# VAX1 [5] = biological target: VAX1 (Homo sapiens, UniProt Q5SQQ9 86-172)
# VAX1 (Homo sapiens, UniProt Q5SQQ9 86-172), sequence (Q5SQQ9 86-172): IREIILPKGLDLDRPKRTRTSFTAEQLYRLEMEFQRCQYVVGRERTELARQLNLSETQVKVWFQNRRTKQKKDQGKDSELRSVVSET
# VAX1 [6] = biological target: VAX1 (Homo sapiens, UniProt Q5SQQ9 86-172, T142I)
# VAX1 (Homo sapiens, UniProt Q5SQQ9 86-172, T142I), sequence (Q5SQQ9 86-172 T142I): as the sequence (Q5SQQ9 86-172) above, with T57I counted along it
# ALX1 [7] = biological target: ALX1 (Homo sapiens, UniProt Q15699 118-204)
# ALX1 (Homo sapiens, UniProt Q15699 118-204), sequence (Q15699 118-204): as the sequence (Q15699 118-204 L144R) above, with R27L counted along it
# VAX1 [8] = biological target: VAX1 (Homo sapiens, UniProt Q5SQQ9 86-172, K157R)
# VAX1 (Homo sapiens, UniProt Q5SQQ9 86-172, K157R), sequence (Q5SQQ9 86-172 K157R): as the sequence (Q5SQQ9 86-172) above, with K72R counted along it
# HOXD13 [9] = biological target: HOXD13 (Homo sapiens, UniProt P35453 263-343, T313R)
# HOXD13 (Homo sapiens, UniProt P35453 263-343, T313R), sequence (P35453 263-343 T313R): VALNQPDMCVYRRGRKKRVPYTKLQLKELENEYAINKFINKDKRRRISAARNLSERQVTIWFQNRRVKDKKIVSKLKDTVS
# HOXD13 [10] = biological target: HOXD13 (Homo sapiens, UniProt P35453 263-343)
# HOXD13 (Homo sapiens, UniProt P35453 263-343), sequence (P35453 263-343): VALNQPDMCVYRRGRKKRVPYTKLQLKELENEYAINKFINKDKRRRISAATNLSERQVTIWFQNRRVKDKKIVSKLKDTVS
# ALX3 [11] = biological target: ALX3 (Homo sapiens, UniProt O95076 139-225)
# ALX3 (Homo sapiens, UniProt O95076 139-225), sequence (O95076 139-225): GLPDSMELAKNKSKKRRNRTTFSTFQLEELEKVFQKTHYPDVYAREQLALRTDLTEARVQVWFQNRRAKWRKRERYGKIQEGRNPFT
# ALX3 [12] = biological target: ALX3 (Homo sapiens, UniProt O95076 139-225, L168Q)
# ALX3 (Homo sapiens, UniProt O95076 139-225, L168Q), sequence (O95076 139-225 L168Q): as the sequence (O95076 139-225) above, with L30Q counted along it
# HOXD13 [13] = biological target: HOXD13 (Homo sapiens, UniProt P35453 263-343, T313A)
# HOXD13 (Homo sapiens, UniProt P35453 263-343, T313A), sequence (P35453 263-343 T313A): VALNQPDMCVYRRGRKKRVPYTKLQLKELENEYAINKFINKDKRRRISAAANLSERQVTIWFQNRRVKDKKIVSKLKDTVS
# ALX3 [14] = biological target: ALX3 (Homo sapiens, UniProt O95076 139-225, L168V)
# ALX3 (Homo sapiens, UniProt O95076 139-225, L168V), sequence (O95076 139-225 L168V): as the sequence (O95076 139-225) above, with L30V counted along it
# ALX3 [15] = biological target: ALX3 (Homo sapiens, UniProt O95076 139-225, N203S)
# ALX3 (Homo sapiens, UniProt O95076 139-225, N203S), sequence (O95076 139-225 N203S): as the sequence (O95076 139-225) above, with N65S counted along it
# PROP1 [16] = biological target: PROP1 (Homo sapiens, UniProt O75360 56-141)
# PROP1 (Homo sapiens, UniProt O75360 56-141), sequence (O75360 56-141): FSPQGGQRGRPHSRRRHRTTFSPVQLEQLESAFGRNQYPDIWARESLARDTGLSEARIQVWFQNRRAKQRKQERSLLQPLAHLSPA
# PROP1 [17] = biological target: PROP1 (Homo sapiens, UniProt O75360 56-141, R99H)
# PROP1 (Homo sapiens, UniProt O75360 56-141, R99H), sequence (O75360 56-141 R99H): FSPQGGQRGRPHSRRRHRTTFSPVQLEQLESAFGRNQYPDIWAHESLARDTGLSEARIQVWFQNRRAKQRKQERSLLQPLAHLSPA
# PROP1 [18] = biological target: PROP1 (Homo sapiens, UniProt O75360 56-141, F88S)
# PROP1 (Homo sapiens, UniProt O75360 56-141, F88S), sequence (O75360 56-141 F88S): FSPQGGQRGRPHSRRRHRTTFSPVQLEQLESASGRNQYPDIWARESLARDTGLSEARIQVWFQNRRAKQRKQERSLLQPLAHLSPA
# NKX2-6 [19] = biological target: T1, NKX2-6 (Homo sapiens, UniProt A6NCS4 118-204)
# T1 sequence: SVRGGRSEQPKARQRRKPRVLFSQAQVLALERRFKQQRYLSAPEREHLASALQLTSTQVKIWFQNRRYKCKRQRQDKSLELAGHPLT
# NKX2-6 [20] = biological target: T2, NKX2-6 (Homo sapiens, UniProt A6NCS4 118-204, F151L)
# T2 sequence: T1 sequence with F34L
# SHOX = SHOX (Homo sapiens, UniProt O15266 103-189)
# SHOX, sequence (O15266 103-189): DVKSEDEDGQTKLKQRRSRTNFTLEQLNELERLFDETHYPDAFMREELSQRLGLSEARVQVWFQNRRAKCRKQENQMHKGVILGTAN
# CRX = CRX (Homo sapiens, UniProt O43186 26-111, R41L)
# CRX, sequence (O43186 26-111 R41L): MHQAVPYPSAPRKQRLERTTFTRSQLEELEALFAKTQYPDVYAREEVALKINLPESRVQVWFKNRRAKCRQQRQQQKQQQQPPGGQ
# PITX2 = PITX2 (Homo sapiens, UniProt Q99697 72-157)
# HOXB4 (Homo sapiens, UniProt P17483 148-234), sequence (P17483 148-234): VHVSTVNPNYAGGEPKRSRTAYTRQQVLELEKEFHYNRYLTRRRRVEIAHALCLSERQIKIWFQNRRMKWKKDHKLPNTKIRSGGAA
# HOXB4 (Homo sapiens, UniProt P17483 148-234, V174I), sequence (P17483 148-234 V174I): as the sequence (P17483 148-234) above, with V27I counted along it
# ALX1 (Homo sapiens, UniProt Q15699 118-204, L144V), sequence (Q15699 118-204 L144V): as the sequence (Q15699 118-204 L144R) above, with R27V counted along it
sequence,measurement,setting,value
TCATTGGA,binding signal,HOXB4 [1],"10.1 upbm affinity estimate (log intensity, higher = more binding, comparable within an allelic series)"
same,binding signal,HOXB4 [2],"9.83 upbm affinity estimate (log intensity, higher = more binding, comparable within an allelic series)"
GGAGTAAA,binding signal,HOXB4 [1],"9.68 upbm affinity estimate (log intensity, higher = more binding, comparable within an allelic series)"
same,binding signal,HOXB4 [2],"9.73 upbm affinity estimate (log intensity, higher = more binding, comparable within an allelic series)"
CTAGGCAG,binding signal,HOXB4 [1],"8.13 upbm affinity estimate (log intensity, higher = more binding, comparable within an allelic series)"
same,binding signal,HOXB4 [2],"7.88 upbm affinity estimate (log intensity, higher = more binding, comparable within an allelic series)"
CGGGAAAG,binding signal,ALX1 [3],"6.35 upbm affinity estimate (log intensity, higher = more binding, comparable within an allelic series)"
same,binding signal,ALX1 [4],"6.49 upbm affinity estimate (log intensity, higher = more binding, comparable within an allelic series)"
same,binding signal,VAX1 [5],"7.08 upbm affinity estimate (log intensity, higher = more binding, comparable within an allelic series)"
same,binding signal,VAX1 [6],"7.2 upbm affinity estimate (log intensity, higher = more binding, comparable within an allelic series)"
same,binding signal,ALX1 [7],"6.44 upbm affinity estimate (log intensity, higher = more binding, comparable within an allelic series)"
same,binding signal,VAX1 [8],"7.08 upbm affinity estimate (log intensity, higher = more binding, comparable within an allelic series)"
CGGGATGC,binding signal,ALX1 [3],"6.54 upbm affinity estimate (log intensity, higher = more binding, comparable within an allelic series)"
same,binding signal,ALX1 [4],"6.46 upbm affinity estimate (log intensity, higher = more binding, comparable within an allelic series)"
same,binding signal,ALX1 [7],"6.51 upbm affinity estimate (log intensity, higher = more binding, comparable within an allelic series)"
CTCCCGGC,binding signal,HOXD13 [9],"9.46 upbm affinity estimate (log intensity, higher = more binding, comparable within an allelic series)"
same,binding signal,HOXD13 [10],"9.39 upbm affinity estimate (log intensity, higher = more binding, comparable within an allelic series)"
same,binding signal,ALX3 [11],"7.57 upbm affinity estimate (log intensity, higher = more binding, comparable within an allelic series)"
same,binding signal,ALX3 [12],"7.75 upbm affinity estimate (log intensity, higher = more binding, comparable within an allelic series)"
same,binding signal,HOXD13 [13],"9.4 upbm affinity estimate (log intensity, higher = more binding, comparable within an allelic series)"
same,binding signal,ALX3 [14],"7.74 upbm affinity estimate (log intensity, higher = more binding, comparable within an allelic series)"
same,binding signal,ALX3 [15],"7.67 upbm affinity estimate (log intensity, higher = more binding, comparable within an allelic series)"
CTGGGGGA,binding signal,ALX3 [11],"7.77 upbm affinity estimate (log intensity, higher = more binding, comparable within an allelic series)"
same,binding signal,ALX3 [12],"7.72 upbm affinity estimate (log intensity, higher = more binding, comparable within an allelic series)"
same,binding signal,ALX3 [14],"7.67 upbm affinity estimate (log intensity, higher = more binding, comparable within an allelic series)"
same,binding signal,ALX3 [15],"7.72 upbm affinity estimate (log intensity, higher = more binding, comparable within an allelic series)"
CGGGCTGC,binding signal,PROP1 [16],"6.7 upbm affinity estimate (log intensity, higher = more binding, comparable within an allelic series)"
same,binding signal,PROP1 [17],"6.83 upbm affinity estimate (log intensity, higher = more binding, comparable within an allelic series)"
same,binding signal,PROP1 [18],"6.68 upbm affinity estimate (log intensity, higher = more binding, comparable within an allelic series)"
CCCGAGCC,binding signal,HOXB4 [1],"7.67 upbm affinity estimate (log intensity, higher = more binding, comparable within an allelic series)"
same,binding signal,HOXB4 [2],"7.83 upbm affinity estimate (log intensity, higher = more binding, comparable within an allelic series)"
same,binding signal,NKX2-6 [19],"9.42 upbm affinity estimate (log intensity, higher = more binding, comparable within an allelic series)"
same,binding signal,NKX2-6 [20],"9.3 upbm affinity estimate (log intensity, higher = more binding, comparable within an allelic series)"
ACTGTTAA,binding signal,SHOX,"8.56 upbm affinity estimate (log intensity, higher = more binding, comparable within an allelic series)"
ACAATCAA,binding signal,SHOX,"8.45 upbm affinity estimate (log intensity, higher = more binding, comparable within an allelic series)"
CATTTTCC,binding signal,SHOX,"8.3 upbm affinity estimate (log intensity, higher = more binding, comparable within an allelic series)"
CAGTGTGC,binding signal,HOXB4 [1],"7.61 upbm affinity estimate (log intensity, higher = more binding, comparable within an allelic series)"
same,binding signal,HOXB4 [2],"7.69 upbm affinity estimate (log intensity, higher = more binding, comparable within an allelic series)"
same,binding signal,PROP1 [16],"6.79 upbm affinity estimate (log intensity, higher = more binding, comparable within an allelic series)"
same,binding signal,PROP1 [17],"6.58 upbm affinity estimate (log intensity, higher = more binding, comparable within an allelic series)"
same,binding signal,PROP1 [18],"6.78 upbm affinity estimate (log intensity, higher = more binding, comparable within an allelic series)"
AATCGTGT,binding signal,SHOX,"8.39 upbm affinity estimate (log intensity, higher = more binding, comparable within an allelic series)"
AGTAAACG,binding signal,SHOX,"8.05 upbm affinity estimate (log intensity, higher = more binding, comparable within an allelic series)"
AAACTAAG,binding signal,SHOX,"8.12 upbm affinity estimate (log intensity, higher = more binding, comparable within an allelic series)"
GAATTAGA,binding signal,SHOX,"9.8 upbm affinity estimate (log intensity, higher = more binding, comparable within an allelic series)"
GAACTAAA,binding signal,SHOX,"8.27 upbm affinity estimate (log intensity, higher = more binding, comparable within an allelic series)"
GTTAGTCA,binding signal,SHOX,"8.37 upbm affinity estimate (log intensity, higher = more binding, comparable within an allelic series)"
ATTCATGA,binding signal,SHOX,"8.41 upbm affinity estimate (log intensity, higher = more binding, comparable within an allelic series)"
GGATTCCC,binding signal,HOXB4 [1],"7.58 upbm affinity estimate (log intensity, higher = more binding, comparable within an allelic series)"
same,binding signal,HOXB4 [2],"7.52 upbm affinity estimate (log intensity, higher = more binding, comparable within an allelic series)"
same,binding signal,PROP1 [16],"6.63 upbm affinity estimate (log intensity, higher = more binding, comparable within an allelic series)"
same,binding signal,PROP1 [17],"6.7 upbm affinity estimate (log intensity, higher = more binding, comparable within an allelic series)"
same,binding signal,PROP1 [18],"6.49 upbm affinity estimate (log intensity, higher = more binding, comparable within an allelic series)"
AAATATAA,binding signal,SHOX,"9.24 upbm affinity estimate (log intensity, higher = more binding, comparable within an allelic series)"
ATCTATTG,binding signal,SHOX,"8.32 upbm affinity estimate (log intensity, higher = more binding, comparable within an allelic series)"
GAAAAGTA,binding signal,SHOX,"7.94 upbm affinity estimate (log intensity, higher = more binding, comparable within an allelic series)"
GCATTAAA,binding signal,SHOX,"8.99 upbm affinity estimate (log intensity, higher = more binding, comparable within an allelic series)"
AAATTATC,binding signal,SHOX,"10.4 upbm affinity estimate (log intensity, higher = more binding, comparable within an allelic series)"
ATTACTTA,binding signal,HOXB4 [1],"12.1 upbm affinity estimate (log intensity, higher = more binding, comparable within an allelic series)"
same,binding signal,HOXB4 [2],"12.5 upbm affinity estimate (log intensity, higher = more binding, comparable within an allelic series)"
same,binding signal,ALX3 [15],"8.71 upbm affinity estimate (log intensity, higher = more binding, comparable within an allelic series)"
CTCAATAA,binding signal,SHOX,"9.16 upbm affinity estimate (log intensity, higher = more binding, comparable within an allelic series)"
GATTGAGA,binding signal,SHOX,"8.1 upbm affinity estimate (log intensity, higher = more binding, comparable within an allelic series)"
ACGTAATC,binding signal,SHOX,"8.86 upbm affinity estimate (log intensity, higher = more binding, comparable within an allelic series)"
ATTAAAGC,binding signal,HOXB4 [1],"11.7 upbm affinity estimate (log intensity, higher = more binding, comparable within an allelic series)"
same,binding signal,HOXB4 [2],"11.9 upbm affinity estimate (log intensity, higher = more binding, comparable within an allelic series)"
same,binding signal,NKX2-6 [19],"11.1 upbm affinity estimate (log intensity, higher = more binding, comparable within an allelic series)"
AAGCTCTC,binding signal,HOXB4 [1],"7.48 upbm affinity estimate (log intensity, higher = more binding, comparable within an allelic series)"
same,binding signal,HOXB4 [2],"7.53 upbm affinity estimate (log intensity, higher = more binding, comparable within an allelic series)"
same,binding signal,PROP1 [16],"6.71 upbm affinity estimate (log intensity, higher = more binding, comparable within an allelic series)"
same,binding signal,PROP1 [17],"6.64 upbm affinity estimate (log intensity, higher = more binding, comparable within an allelic series)"
same,binding signal,PROP1 [18],"6.84 upbm affinity estimate (log intensity, higher = more binding, comparable within an allelic series)"
TCATAACA,binding signal,SHOX,"8.35 upbm affinity estimate (log intensity, higher = more binding, comparable within an allelic series)"
ATATAGAG,binding signal,SHOX,"8.28 upbm affinity estimate (log intensity, higher = more binding, comparable within an allelic series)"
CTTAAGCA,binding signal,HOXB4 [1],"10.1 upbm affinity estimate (log intensity, higher = more binding, comparable within an allelic series)"
same,binding signal,HOXB4 [2],"10.1 upbm affinity estimate (log intensity, higher = more binding, comparable within an allelic series)"
same,binding signal,CRX,"10.3 upbm affinity estimate (log intensity, higher = more binding, comparable within an allelic series)"
CCGTGCGC,binding signal,HOXB4 [1],"7.73 upbm affinity estimate (log intensity, higher = more binding, comparable within an allelic series)"
same,binding signal,HOXB4 [2],"7.75 upbm affinity estimate (log intensity, higher = more binding, comparable within an allelic series)"
same,binding signal,PITX2,"7.97 upbm affinity estimate (log intensity, higher = more binding, comparable within an allelic series)"
AATGGTAC,binding signal,SHOX,"8.43 upbm affinity estimate (log intensity, higher = more binding, comparable within an allelic series)"
TCAAGTAA,binding signal,SHOX,"8.54 upbm affinity estimate (log intensity, higher = more binding, comparable within an allelic series)"
AATCGGTA,binding signal,SHOX,"8.66 upbm affinity estimate (log intensity, higher = more binding, comparable within an allelic series)"
CCAGATAA,binding signal,SHOX,"8.47 upbm affinity estimate (log intensity, higher = more binding, comparable within an allelic series)"
CCCATTTA,binding signal,SHOX,"8.95 upbm affinity estimate (log intensity, higher = more binding, comparable within an allelic series)"
ATTGCTAC,binding signal,SHOX,"8.23 upbm affinity estimate (log intensity, higher = more binding, comparable within an allelic series)"
